# Reference: PubChem BioAssay AID504582 (Broad Institute, 2011)
# The whole screen tested about 340,000 compounds, of which about 2,300 (0.68%) were called active. No stated cut-off is given here; in the data, active means growth rescue above about 28% (passing the limit was not always enough); inconclusive means no clear call, values can overlap the other calls. For the sample, actives were picked, then their nearest neighbours and some compounds at random.
# Assay: rescue of yeast from PfHsp40 toxicity, primary screen, S. cerevisiae, ATP luminescence (AID 504582);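 further: yeast W303a lacking pdr1 and pdr3 grown in galactose medium; growth measured after three days at 30 °C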
# Details: S. cerevisiae expressing PfHsp40, growth rescue, at 12.5 µM, active compounds read high
row,SMILES,growth rescue
1,CCN(C(=O)CSc1nnnn1-c1ccc(OC)cc1)C1CCS(=O)(=O)C1 (centres undefined),-0.617% (inactive)
2,N#CCc1ccc(NC(=O)c2ccccc2C(=O)Nc2ccc(CC#N)cc2)cc1,-0.068% (inactive)
3,Cn1c(CC2Sc3ccccc3NC2=O)nnc1SCC(=O)c1ccc(Cl)cc1 (centres undefined),-0.256% (inactive)
4,CCOC(=O)C(C)Oc1cccc2c(=O)n(CC(=O)N3CCc4ccccc43)ccc12 (centres undefined),92.2% (active)
5,Cc1ccc(C(NC(=O)N2CCCC2)C(Cl)(Cl)Cl)cc1F (centres undefined),-0.492% (inactive)
6,O=C(Cn1cnc2c(nnn2-c2ccccc2)c1=O)N1CCC(Cc2ccccc2)CC1,-0.205% (inactive)
7,COC(=O)c1nc(NC(=O)c2ccccc2)n[nH]1,-0.423% (inactive)
8,CCOC(=O)c1csc(CCNC(=O)c2oc3c(Cl)cc(C)cc3c2C)n1,-0.607% (inactive)
9,O=c1oc2ccccc2cc1-c1cn(-c2ccccc2)c(=S)[nH]1,2.32% (inactive)
10,O=C(/C=C/c1cccc([N+](=O)[O-])c1)OCC(=O)N1CCOCC1,-0.951% (inactive)
11,CCCCNc1c(-c2ccc(OC)c(Sc3ccc(OC)cc3)c2)nc2ccc(Cl)cn12,19.1% (inactive)
12,Cn1cncc1C#Cc1c(-c2ccsc2)sc2ccccc12,311% (active)
13,CCOc1ccc(NS(=O)(=O)c2ccc(C)c(C(N)=O)c2)cc1,-1.27% (inactive)
14,O=C(NCCCN1CCCC1=O)c1ccc(S(=O)(=O)Nc2ccccc2)cc1,-0.823% (inactive)
15,COc1cc(C#Cc2ccc3cc(CCCO)oc(=O)c3c2)cc(OC)c1,45.9% (active)
16,COC(=O)c1nc(NC(=O)c2ccc(C(C)(C)C)cc2)n[nH]1,0.045% (inactive)
17,CCn1c(O)c2ccc(C(=O)N=NC(=O)c3cccnc3)cc2c1O,-1.24% (inactive)
18,CC(=O)c1c(C)[nH]c(C(=O)NCc2ccc(C)cc2)c1C,-0.188% (inactive)
19,COc1cccc(-n2c(SCC(=O)c3c[nH]c4ccccc34)nc3ccccc3c2=O)c1,-1.82% (inactive)
20,C#CCOCCOCCOCCNc1nc(N2CCN(C(=O)[C@H](CCCN=C(N)N)n3cc(C(N)[C@@H](C)CC)nn3)CC2)nc(N2CCN(C(=O)[C@H](CO)n3cc([C@@H](N)C(C)C)nn3)CC2)n1 (some centres undefined),-0.354% (inactive)
21,CC[C@]1(O)C[C@@H]2CN(CCc3c([nH]c4ccccc34)[C@@](C(=O)OC)(c3cc4c(cc3OC)N(C)[C@H]3[C@@](O)(C(=O)OC)[C@H](OC(C)=O)[C@]5(CC)C=CCN6CC[C@]43[C@@H]65)C2)C1,-2.2% (inactive)
22,CC1=C(C)CC(C(=O)NNC(=O)c2ccccc2O)C(C(=O)O)C1 (centres undefined),1.17% (inactive)
23,O=C(NCc1ccco1)C1CCCN(S(=O)(=O)c2cnc[nH]2)C1 (centres undefined),0.411% (inactive)
24,COc1ccc(C(=O)Nc2cc(C)c(NC(=O)c3ccccc3OC)cn2)cc1,1.75% (inactive)
